Source: PubChem (several laboratories)
Sampled rows, rich in hits. Any-hit rate of the full collection: about 1.3%.
Gli-Sufu antag: Gli-Sufu pathway antagonism; Sufu-KO-LIGHT fibroblasts, Gli luciferase reporter luminescence; inhibition, % at 5 µM; 0.74% of 340,000 active;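 active = inhibition above about 55%, limit read from the data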;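 also: 0% = DMSO-treated cells and 100% = wells with medium but no cells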
NR5A2 inv ag: suppresses constitutive activity of human LRH-1 | O00482 | HEK293T StAR-luciferase reporter, LRH-1 transfected, 24 h | inhibition, % at 3.6 µM | 0.13% of 360,000 active | AID 602396;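 active = inhibition above the mean inhibition of all tested compounds plus 3 SD, cut at about 73% in these data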;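 also: 0% = DMSO wells and 100% = reporter-only cells lacking LRH-1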
NCOA1 inh: inhibits human SRC1 coactivator; Q15788; HEK293 GAL4-SRC1 luciferase reporter, luminescence; inhibition, % at 3.6 µM; 0.12% of 360,000 active; AID 588354;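 active = inhibition above the campaign mean plus 3 SD, with each screening campaign given its own cutoff, cut at about 60% in these data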;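 also: 0% = DMSO treated cells and 100% = gossypol at 36 µM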
SRC3 inh: inhibitors of human steroid receptor coactivator 3 (SRC3); Q9Y6Q9; HEK293 GAL4-SRC3 luciferase reporter, luminescence; AID 588352; 0.17% of 360,000 active; inhibition, % at 3.6 µM;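 active = inhibition above a per-campaign cutoff, the mean of all compounds plus 3 SD, cut at about 60% in these data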;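 also: 0% = DMSO-treated cells and 100% = gossypol-treated cells at 36 µM; higher means less SRC3-driven luciferase light from the GAL4 reporter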
Target sequence (Q9Y6Q9 whole entry, looked up, the tested form may be a part): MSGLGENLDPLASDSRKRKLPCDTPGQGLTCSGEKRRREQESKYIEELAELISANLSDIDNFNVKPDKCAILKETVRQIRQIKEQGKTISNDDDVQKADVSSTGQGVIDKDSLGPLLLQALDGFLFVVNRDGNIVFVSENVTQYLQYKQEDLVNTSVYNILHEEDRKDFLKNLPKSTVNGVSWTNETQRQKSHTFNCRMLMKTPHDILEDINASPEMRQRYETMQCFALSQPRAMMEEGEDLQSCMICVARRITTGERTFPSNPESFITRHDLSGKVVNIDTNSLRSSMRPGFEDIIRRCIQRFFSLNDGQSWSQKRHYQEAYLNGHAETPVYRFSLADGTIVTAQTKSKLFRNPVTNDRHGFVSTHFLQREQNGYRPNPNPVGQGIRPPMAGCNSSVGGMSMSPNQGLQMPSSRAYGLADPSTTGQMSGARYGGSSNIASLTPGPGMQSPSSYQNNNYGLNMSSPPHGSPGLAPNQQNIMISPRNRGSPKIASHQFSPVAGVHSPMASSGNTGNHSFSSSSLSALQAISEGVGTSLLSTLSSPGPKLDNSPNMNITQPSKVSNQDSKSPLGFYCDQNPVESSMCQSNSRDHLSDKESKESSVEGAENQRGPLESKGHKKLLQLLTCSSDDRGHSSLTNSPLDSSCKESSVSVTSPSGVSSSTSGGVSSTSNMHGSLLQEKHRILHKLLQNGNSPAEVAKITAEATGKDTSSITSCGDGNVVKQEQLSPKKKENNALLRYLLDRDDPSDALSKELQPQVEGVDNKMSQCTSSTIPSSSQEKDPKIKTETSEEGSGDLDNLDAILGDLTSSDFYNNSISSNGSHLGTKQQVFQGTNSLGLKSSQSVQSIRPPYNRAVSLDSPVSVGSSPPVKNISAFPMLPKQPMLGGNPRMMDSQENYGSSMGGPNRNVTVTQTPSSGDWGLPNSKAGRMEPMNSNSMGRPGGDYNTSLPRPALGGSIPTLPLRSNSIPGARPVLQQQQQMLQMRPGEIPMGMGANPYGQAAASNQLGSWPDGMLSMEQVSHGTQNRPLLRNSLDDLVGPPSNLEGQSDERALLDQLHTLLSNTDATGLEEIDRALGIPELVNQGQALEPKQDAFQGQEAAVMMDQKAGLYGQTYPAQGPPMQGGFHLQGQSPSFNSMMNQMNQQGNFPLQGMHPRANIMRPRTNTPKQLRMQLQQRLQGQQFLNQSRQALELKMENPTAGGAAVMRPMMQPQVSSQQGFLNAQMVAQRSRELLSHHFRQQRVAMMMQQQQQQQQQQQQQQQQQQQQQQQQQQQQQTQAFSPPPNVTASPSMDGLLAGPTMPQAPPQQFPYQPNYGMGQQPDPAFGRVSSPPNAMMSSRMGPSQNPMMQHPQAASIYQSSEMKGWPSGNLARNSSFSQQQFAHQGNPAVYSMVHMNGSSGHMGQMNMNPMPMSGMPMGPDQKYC
SRC2 inh: inhibits human steroid receptor coactivator 2 | Q15596 | HEK293 GAL4-SRC2 luciferase reporter, luminescence | inhibition, % at 9 µM | 0.17% of 370,000 active | AID 651957;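 active = inhibition above the mean inhibition of all tested compounds plus 3 SD, set per campaign, cut at about 52% in these data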;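 also: 0% = DMSO treated cells and 100% = cells given Gossypol at 36 µM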
NR2F2 inh: NR2F2 (human) inhibition, primary screen; inhibition, % at 8.6 µM; HEK293T NGFI-A luciferase reporter, luminescence; 0.7% of 370,000 active; AID 686940;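 active = inhibition above a per-plate cutoff, mean inhibition of test wells between control levels plus 3 SD, cut at about 38% in these data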;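 also: cells cotransfected with COUP-TFII expression vector driving the NGFI-A reporter; 0% = median of COUP-TF2 test wells and 100% = reporter-only cells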
VP16 Luc counter: inhibits VP16 reporter, flagging COUP-TFII antagonist hits; inhibition, % at 8.5 µM; shares compounds with NR2F2 inh; AID 687007; 25% of 2,500 active; HEK293 Gal4-VP16 luciferase reporter, luminescence; in the data active = inhibition above about 13%
COUP-TFII conf: COUP-TFII (NR2F2) inhibition, confirmation assay; shares compounds with NR2F2 inh; HEK293 NGFI-A luciferase reporter, luminescence; inhibition, % at 8.5 µM; 45% of 2,500 active; AID 687008;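 active = mean inhibition over three repeats above a set limit taken from the earlier primary screen, cut at about 38% in these data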;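 also: 100% = cells given the luciferase reporter alone without the COUP-TF2 vector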
An asterisk follows results filed as active; / = not tested or not shown.

SMILES	Gli-Sufu antag	NR5A2 inv ag	NCOA1 inh	SRC3 inh	SRC2 inh	NR2F2 inh	VP16 Luc counter	COUP-TFII conf
CCOc1cc(CNCc2ccccc2)ccc1OCc1ccc(Cl)cc1	-2	-4	-9	6	32	28	/	/
CN(c1ccc(C(=O)N2CCN(Cc3ccccc3)CC2)cc1)S(=O)(=O)c1ccccc1	-7	11	6	-3	4	19	/	/
CCc1ccc(/C=C2\SC(=S)N(CCCC(=O)NCCCN3CCOCC3)C2=O)cc1	/	36	49	45	89*	84*	68*	59*
CN(C)S(=O)(=O)c1cccc(NC(=O)c2ccc(COc3ccccc3)cc2)c1	11	19	3	15	13	63*	2	52*
COC(=O)Cc1nnn2c1[C@H](C)[C@H](c1ccccc1Br)OC[C@@H]2c1ccccc1	/	/	/	/	-9	4	/	/
COc1cc2ccccc2cc1C(=O)N1CCN(c2ccccc2O)CC1	-5	-19	9	14	4	-33	/	/
CCNC(=O)N1CCN(c2ccc(N3CCN(Cc4ccccc4)[C@@H](C)C3)c(C)c2)[C@@H](C)C1	/	/	/	/	29	4	/	/
NCCCCCc1nnc(SCc2ccccc2Cl)o1	21	17	-5	18	59*	55*	42*	31
O=C(NC1CCCCN(Cc2cccc(Cl)c2)C1=O)c1ccc(F)cc1 (stereo not drawn)	/	/	/	/	-20	-6	/	/
CN(C)CCNc1cccc2sc3ccc(O)cc3c(=O)c12	/	29	8	21	-87	-22	/	/
COc1ccc(S(=O)(=O)Nc2cc(Sc3ncn[nH]3)c(O)c3ccccc23)cc1	/	/	/	/	61*	67*	13*	20
O=C(NCCO)[C@H](Cc1ccccc1)NC1(C(=O)NCCN2CCOCC2)CCCCC1	/	/	/	/	/	-7	/	/
CCc1c(-c2ccccc2OC)ncn1Cc1cccc(-c2ccccc2)c1	/	19	/	/	28	51*	6	16
Nc1nc(N2CCN(Cc3ccccc3)CC2)n[nH]1	24	4	-1	-3	0	12	/	/
COc1ccc(S[C@]2(C(=O)N3CCCC3)CC(=O)N(P(=O)(OC)OC)[C@@H]2c2ccc(OC)cc2)cc1	/	/	/	/	14	8	/	/
FC(F)(F)c1ccc(Cl)c(CN2CCN(c3ncc(Cc4ccccc4)cn3)CC2)c1	/	/	/	/	27	1	/	/
Cc1cc(C)cc(N2C(=O)C=CC2=O)c1	-4	18	-1	-3	-27	-3	/	/
CC(C)NC(=O)N1CCCN(c2nc3ccc(Cl)cc3s2)CC1	-7	12	-6	9	-16	41*	-31	5
COc1cccc(N=Nc2ccc3cccnc3c2O)c1	-5	-8	-37	7	-107	21	/	/
c1cc2c(cc1CNc1ccc(N3CCOCC3)cc1)OCO2	-61	-21	-60	-43	-98	1	/	/
Fc1ccc(CN2CCN(c3ncc(Cc4ccccc4)cn3)CC2)c(Cl)c1	/	/	/	/	24	51*	6	47*
COc1ccc(CCNC(=O)c2ccc(Cl)c(S(=O)(=O)N3CCCC3)c2)cc1	7	10	0	13	-29	41*	-4	20
COc1ccc(C(=O)Nc2ccc(Cl)c(S(=O)(=O)N3CCOCC3)c2)cc1	-3	21	31	20	20	59*	-6	25
COC(=O)c1ccc(NC(=O)c2nc(S(=O)(=O)Cc3cccc(C)c3)ncc2Cl)cc1	2	11	-81	-58	60*	40*	46*	15
CN(CC(=O)Nc1ccccc1Cl)C(=O)c1cccc(S(=O)(=O)N2CCN(Cc3ccccc3)CC2)c1	47	21	4	24	10	48*	1	35
SMILES	Gli-Sufu antag	NR5A2 inv ag	NCOA1 inh	SRC3 inh	SRC2 inh	NR2F2 inh	VP16 Luc counter	COUP-TFII conf
Cc1ccccc1/C=C/c1cc[n+](C)cc1	6	-14	-6	4	0	-21	/	/
O=C(c1cc2ccccc2o1)N1CCN(C/C=C/c2ccccc2)CC1	6	6	-6	14	-8	38*	-3	3
COC(=O)[C@H](Cc1ccccc1)N[C@H](c1ccc(OC)cc1)[C@@H](O)Cc1ccccc1	/	/	/	/	-1	-9	/	/
c1ccc(-c2ccc(CNc3nc(-c4ccccn4)nnc3-c3ccccc3)cc2)cc1	/	/	/	/	/	55*	-2	18
O=C(COc1ccc(Br)cc1)Nc1ccncc1	7	21	6	3	-6	-5	/	/
C=CCN=C1NN=C(c2cc(C)n(CCOC)c2C)CS1	58*	-7	13	28	70*	86*	75*	96*
O=S(Cc1ccc(Br)cc1)Cc1nnc(SCc2ccc(Br)cc2)n1-c1ccccc1 (stereo not drawn)	41	38	11	29	7	44*	-4	28
N#CCCCc1cn(-c2ccc(-c3noc4c3C(=O)N(CC(=O)N3CCOCC3)CC4)cc2)nn1	/	/	/	/	-22	0	/	/
CC(N)c1csc(Nc2nccc(C(F)(F)F)n2)n1 (stereo not drawn)	/	8	11	0	7	0	/	/
CCOC(=O)c1ccc(NC(=O)CSc2nnc(-c3cc(-c4ccccc4)n[nH]3)n2N)cc1	/	/	/	/	-14	-15	/	/
CN1C(=O)C2(C(C#N)=C(N)N(c3cc(Cl)cc(Cl)c3)C3=C2C(=O)CCC3)c2ccccc21 (stereo not drawn)	8	9	6	33	7	43*	-16	26
O=C(c1ccccc1)c1ccc(Cn2cc(CCCO)nn2)cc1	24	20	6	3	2	37*	6	13
C=CCNc1nc(-c2sc(NC(=O)C(C)(C)C)nc2C)c(-n2cc(-c3ccccc3)nn2)s1	/	26	/	/	23	38*	-5	10
CC(=O)N1c2ccc(S(=O)(=O)N3CCOCC3)cc2CC1C (stereo not drawn)	-5	-15	12	-4	-18	-9	/	/
COc1ccc(C(C)c2cc3c(cc2OCC(=O)O)OCO3)cc1 (stereo not drawn)	/	/	/	/	11	13	/	/
O=C(N/N=C/c1c(O)ccc2ccccc12)c1ccc[n+](CCO)c1	4	31	-14	-2	-10	6	/	/
COc1ccc2[nH]c3c(c(=O)c2c1)CCCC3	/	-20	10	7	-7	9	/	/
CCn1cc(/C=C/c2cc[n+](C)cc2)c2ccccc21	58*	42	38	33	-31	42*	9	20
